Source: PubChem BioAssay AID2283220 (EPA ToxCast)
Inconclusive results are not listed. Activity calls are given as the source filed them. The calls were made as follows: active = hit-call score of the fitted dose curve at least 0.9, where 1 is the maximum; inconclusive = response in the unintended direction; inactive = score below 0.9.

Biological target: human Serum/Glucocorticoid Regulated Kinase 1 (SGK1), SGK1 (gene 6446) (UniProt O00141)
Test: NVS_ENZ_hSGK1: NovaScreen (NVS) Enzymatic Assay for human Serum/Glucocorticoid Regulated Kinase 1 (SGK1)
Method: NVS_ENZ_hSGK1 is a biochemical, single-readout assay that uses extracted gene-proteins in a cell-free assay. Measurements were taken 1 hour after chemical dosing in a 96-well plate.NVS_ENZ_hSGK1 is one of one assay component(s) measured or calculated from the NVS_ENZ_hSGK1 assay. It is designed to make measurements of enzyme activity, a form of enzyme reporter, as detected with fluorescence intensity signals by Fluorescence and electrophoretic mobility shift technology.Data from the assay component NVS_ENZ_hSGK1 was analyzed into 1 assay endpoint. This assay endpoint, NVS_ENZ_hSGK1, was analyzed in the positive analysis fitting direction relative to DMSO as the negative control and baseline of activity. Using a type of enzyme reporter, loss-of-signal activity can be used to understand changes in the enzymatic activity as they relate to the gene SGK1. Furthermore, this assay endpoint can be referred to as a primary readout, because this assay has produced […] where this one serves a enzymatic activity function. To generalize the intended target to other relatable targets, this assay endpoint is annotated to the kinase intended target family, where the subfamily is serine/threonine kinase.
Binding assays used specific radioligands (tritiated, iodinated) with non-radioactive competitive displacement ligands in agonist or antagonist protocols (as indicated) and various reference compounds and inhibitors to titrate specific binding to receptors and transporters. Most enzyme assays (CYPs, kinases, phosphatases, proteases, HDACs) used recombinant protein and specific substrates (fluorescence mostly, some colorimetric and radioactive) and inhibitors, followed by a biochemical separation of substrate and product. All assays for the biochemical HTS were initially run in duplicate at a single concentration (10 uM for CYP450 assays and 25 uM for all others). […]

Sequence of human Serum/Glucocorticoid Regulated Kinase 1 (SGK1), SGK1 (gene 6446) (O00141 whole entry, looked up): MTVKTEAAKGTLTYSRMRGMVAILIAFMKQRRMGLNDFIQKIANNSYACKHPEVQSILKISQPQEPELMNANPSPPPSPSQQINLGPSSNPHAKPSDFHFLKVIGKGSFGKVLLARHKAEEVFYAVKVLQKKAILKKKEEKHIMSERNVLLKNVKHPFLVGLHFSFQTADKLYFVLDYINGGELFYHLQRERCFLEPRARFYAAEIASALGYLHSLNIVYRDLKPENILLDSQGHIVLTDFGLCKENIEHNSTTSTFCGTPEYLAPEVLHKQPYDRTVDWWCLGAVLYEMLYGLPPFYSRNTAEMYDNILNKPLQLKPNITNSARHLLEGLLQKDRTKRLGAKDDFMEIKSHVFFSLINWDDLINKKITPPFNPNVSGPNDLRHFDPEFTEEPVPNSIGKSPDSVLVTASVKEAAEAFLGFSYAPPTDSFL

S=C([S-])NCCNC(=S)[S-].[Mn+2]
AC50: 10.6 µM (active)

N#CSCSc1nc2ccccc2s1
outcome: inactive

O=C(Nc1ccc([N+](=O)[O-])cc1Cl)c1cc(Cl)ccc1O
outcome: inactive
